The supplement of paper PMC13380429

Tests used:
[1] = tested on: Vero E6 infected with SARS-CoV-2; assay: morphology score (similarity to uninfected cells); higher = more like uninfected cells; details: 24 h
[2] = tested on: Vero E6 infected with SARS-CoV-2; assay: SARS-CoV-2 infection rate relative to infected DMSO; higher = more infection, active = 60 or less; details: 24 h

SMILES | morphology score [1] | SARS-CoV-2 infection rate [2]
CCCC[C@@H](C=O)NC(=O)[C@H](CC(C)C)NC(=O)OCc1ccccc1 [calpeptin] (10 µM) | 0.815 | 12.5% (active)
CCN(CC)CC1CCN(c2ncc3ncnc(Nc4ccc(F)c(Cl)c4)c3n2)CC1 (10 µM) | -0.273 | 112% (inactive)
O=C(O)c1ccc(Nc2ncc3c(n2)-c2ccc(Cl)cc2C(c2c(F)cccc2F)=NC3)cc1 (10 µM) | 0.00168 | 109% (inactive)
Cc1c(N2C(=O)[C@@H]3[C@H](O)CCN3C2=O)ccc(C#N)c1Cl (10 µM) | 0.189 | 91.5% (inactive)
CN(C)CCOc1ccc(-c2nc(-c3ccncc3)c(-c3ccc4c(c3)CC/C4=N\O)[nH]2)cc1 (10 µM) | -0.0571 | 96% (inactive)
CCN(CC)CCCCNc1ncc2cc(-c3c(Cl)cccc3Cl)c(NC(=O)NC(C)(C)C)nc2n1 (0.833333 µM) | 0.085 | 117% (inactive)
COc1cc(OC)nc(O[C@H](C(=O)O)C(OC)(c2ccccc2)c2ccccc2)n1 [darusentan] (10 µM) | -0.0345 | 116% (inactive)
CC(C)OC(=O)CNC(=O)[C@H](CS)NC(=O)CC[C@H](N)C(=O)O [glutathione-monoisopropyl-ester] (10 µM) | 0.0539 | 101% (inactive)
Nc1nccc(Oc2ccc(NC(=O)c3c[nH]cc(-c4ccc(F)cc4)c3=O)cc2F)c1Cl [metatinib] (10 µM) | 0.551 | 102% (inactive)
N#C/C(=C\c1cn(-c2ccccc2)c2ccccc12)C(=O)O (10 µM) | -0.0582 | 99.5% (inactive)
